{
  "source": "PubChem BioAssay (NCATS)",
  "note": "Results filed as inconclusive are left out. Entries that show only a call come without a potency. Values without a mark were called inactive. Activity calls are given as the source filed them. The call rests on the fitted dose curve; in most records, active means well fitted inhibition curve with a large enough effect; inconclusive means small, poorly fitted or top-dose-only effect; inactive means flat fitted curve, though single readings scatter.",
  "data": [
    {"molecular_target": "Calcium and integrin-binding protein 1 (Homo sapiens) (UniProt Q99828)", "sequence (Q99828 whole entry, looked up)": "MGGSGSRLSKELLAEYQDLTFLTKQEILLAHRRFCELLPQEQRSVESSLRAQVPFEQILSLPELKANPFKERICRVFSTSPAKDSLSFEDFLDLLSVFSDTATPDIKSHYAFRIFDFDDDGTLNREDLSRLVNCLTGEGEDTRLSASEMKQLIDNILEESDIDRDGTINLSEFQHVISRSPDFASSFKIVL", "experiment": "Primary qHTS for Identification of Calcium Integrin Binding Protein 1 (CIB1) Competitor (AID 1508620);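 further: GST tagged CIB1 binding a fluorescein labelled alphaIIb integrin peptide tracer; top concentration of the series differs between compounds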", "conditions": "CIB1-GST / FITC-alphaIIb peptide fluorescence polarization; series mostly up to 114 µM", "summary_of_the_method": "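CIB1-GST (1 uM final) and compound incubated 15 min at room temperature before adding FITC-alphaIIb peptide tracer (100 nM final). Competition for binding read by fluorescence polarization (ex 480, em 540) after another 15 min at room temperature.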", "values": [
      {"smiles": "C/C=C(/COC(=O)/C(C)=C/C)C(=O)OC(CC)c1ccc(OC)c(OC)c1", "note": "(stereo not drawn)", "Potency": "inactive"},
      {"smiles": "Cc1ccccc1CN1C2=NCCN2C(=O)C2=C1CCN(Cc1ccccc1)C2", "Potency": "inactive"},
      {"smiles": "C[C@H]1CC(=O)Nc2cccc(-c3cnn(C(C)(C)C)c3)c2N1", "Potency": "inactive"},
      {"smiles": "COc1ccc(F)cc1-c1cc(NC(=O)[C@@H]2CCCNC2)ncc1Cl", "Potency": "inactive"},
      {"smiles": "Cc1c(CN2CCN(C(=O)C(C)O)CC2)sc2c(N3CCOCC3)nc(-c3cnc(N)nc3)nc12", "note": "(stereo not drawn)", "Potency": "inactive"},
      {"smiles": "CC(C)(C)c1ccc(S(=O)(=O)NCc2ccc(C(=O)Nc3cccnc3)cc2)cc1", "Potency": "inactive"},
      {"smiles": "COC(=O)C12C(=O)C(C)=C(O)C1(C)C(C)=CC1C3(CO)CCC(O)C(C)(C)C3CCC12C", "note": "(stereo not drawn)", "Potency": "inactive"},
      {"smiles": "C[C@@H]1CC[C@]2(C(=O)OC3OC(CO)C(O)C(O)C3O)CC[C@]3(C)C(=CCC4[C@@]5(C)CC[C@H](O)[C@](C)(C(=O)O)C5CC[C@]43C)C2[C@]1(C)O", "note": "(stereo partly drawn)", "Potency": "inactive"},
      {"smiles": "Cc1[nH]c2ccccc2c1C1=C(NCCc2ccc(F)cc2)C(=O)N(C)C1=O", "Potency": "inactive"},
      {"smiles": "C=C1CCC2C(C)(C(=O)OC)CCCC2(C)C1CCC(C)CC(=O)O", "note": "(stereo not drawn)", "Potency": "inactive"},
      {"smiles": "O=C(O)Cc1ccc2oc(-c3ccc(NC(=O)/C=C/c4ccc(Br)cc4)c(F)c3)nc2c1", "Potency": "inactive"},
      {"smiles": "CC(C)(C(=O)NCC(F)(F)C(F)(F)F)C(=O)NC1C(=O)Nc2ccccc2-c2ccccc21", "note": "(stereo not drawn)", "Potency": "inactive"},
      {"smiles": "O=C(/C=C\\n1cnc(-c2cc(C(F)(F)F)cc(C(F)(F)F)c2)n1)N1CC(F)(F)C1", "Potency": "inactive"},
      {"smiles": "N#Cc1ccc2[nH]cc(CCCCN3CCN(c4ccc5oc(C(N)=O)cc5c4)CC3)c2c1", "Potency": "inactive"},
      {"smiles": "CC(C)[C@@](C)(O)[C@@H]1CN(c2nc(-c3[nH]nc4ncccc34)c(F)cc2Cl)CCN1", "Potency": "inactive"},
      {"smiles": "Cc1cc(NC(=O)Nc2ccc(F)c(F)c2)n(-c2ccccc2)n1", "Potency": "inactive"},
      {"smiles": "COc1c/c(=C2\\C=c3ccccc3=N2)[nH]/c1=C\\c1[nH]c(C)cc1C", "Potency": "inactive"},
      {"smiles": "COc1ccc(-n2[nH]c(=O)c3[nH]c4cc(Cl)ccc4c(=O)c3c2=O)c(C)c1", "Potency": "inactive"},
      {"smiles": "CON(C)C(=O)[C@H](O)[C@H](Cc1ccccc1)NC(=O)c1cc2cc(Cl)ccc2[nH]1", "Potency": "inactive"},
      {"smiles": "COc1ccccc1NC(=O)OCC1CCN(C(=O)OC(C)(C)C)CC1", "Potency": "inactive"},
      {"smiles": "CN1CCc2nc(C(=O)N[C@@H]3C[C@@H](C(=O)N(C)C)CC[C@@H]3NC(=O)C(=O)Nc3ccc(Cl)cn3)sc2C1", "Potency": "inactive"},
      {"smiles": "C=C(C(=O)O)C1CC2=C(C)CCCC2(C)C[C@@H]1O", "note": "(stereo partly drawn)", "Potency": "inactive"},
      {"smiles": "C[C@H]1CC[C@@H]2N(C1)C[C@@H]1[C@H]([C@@H](O)[C@H](O)[C@]3(O)[C@H]1C[C@@]14OC5(O)[C@@H](C[C@@H](O)[C@@H]31)[C@]4(C)CC[C@@H]5O)[C@]2(C)O", "Potency": "inactive"},
      {"smiles": "C=C(CO)C12OC1C1(C)C(=CC2=O)C(O)C(O)CC1C", "note": "(stereo not drawn)", "Potency": "inactive"},
      {"smiles": "C=CC(=O)N1CCN(C(=O)CNc2cc(I)c(Cl)cc2O)CC1", "Potency": "inactive"},
      {"smiles": "C[C@@H]1CC[C@]2(C(=O)O)CC[C@]3(C)C(=CCC4[C@@]5(C)CC[C@H](O)C(C)(C)C5C(O)C[C@]43C)[C@@H]2[C@]1(C)O", "note": "(stereo partly drawn)", "Potency": "inactive"},
      {"smiles": "CC1(C(=O)O)CCCC2(C)C3CCC4CC3(CCC12)CC4=O", "note": "(stereo not drawn)", "Potency": "inactive"},
      {"smiles": "CC(C)C(NC(=O)c1ccc2ccccc2n1)C(=O)NC(CC(=O)O)C(=O)COc1c(F)cccc1F", "note": "(stereo not drawn)", "Potency": "inactive"},
      {"smiles": "Cc1cc(C)cc(C(=O)NOCCCCCC(=O)NO)c1", "Potency": "inactive"},
      {"smiles": "CC1OC(O[C@H]2CC[C@@]3(C)C(CC[C@]4(C)C3CC=C3C5CC(C)(C)CC[C@]5(C(=O)OC5OC(CO)C(OC6OC(COC7OCC(O)C(O)C7O)C(O)C(O)C6O)C(O)C5O)CC[C@]34C)C2(C)C)C(O)C(O)C1OC1OCC(OC2OCC(O)C(O)C2O)C(O)C1O", "note": "(stereo partly drawn)", "activity change, negative = inhibition": "-11.1% [at 12.4 µM]"},
      {"smiles": "C=C1C[C@@]23CCC4[C@@](C)(CCC[C@@]4(C)C(=O)OC)C2CC[C@@H]1C3", "note": "(stereo partly drawn)", "Potency": "inactive"},
      {"smiles": "C[C@@H]1CC[C@]2(C(=O)O[C@@H]3O[C@H](CO)[C@@H](O)[C@H](O)[C@H]3O)CC[C@]3(C)C(=CCC4[C@@]5(C)C[C@@H](O)[C@H](O)[C@](C)(C(=O)O)C5CC[C@]43C)[C@@H]2[C@]1(C)O", "note": "(stereo partly drawn)", "Potency": "inactive"},
      {"smiles": "CC1=CC2/C=C(\\C)CC[C@@H](O)[C@@H](O)[C@@H]3O[C@@H]3C(=O)[C@]23C(=O)N[C@@H](CC(C)C)[C@@H]3[C@@H]1C", "note": "(stereo partly drawn)", "Potency": "inactive"},
      {"smiles": "CNC(=S)NS(=O)(=O)c1cc(CCNC(=O)c2cc(Cl)ccc2OC)ccc1OC", "Potency": "inactive"},
      {"smiles": "COc1cc2c(c(OC)c1CC=C(C)C)C[C@H](c1ccc(O)cc1O)CO2", "Potency": "inactive"},
      {"smiles": "C=C(C)C1CCC2(C(=O)O[C@@H]3O[C@H](CO[C@@H]4O[C@H](CO)[C@@H](O)[C@H](O)[C@H]4O)[C@@H](O)[C@H](O[C@@H]4O[C@@H](C)[C@H](O)[C@@H](O)[C@H]4O)[C@H]3O)CCC3(C(=O)O)C(CCC4C5(C)CCC(O)C(C)(C)C5CCC43C)C12", "note": "(stereo partly drawn)", "Potency": "inactive"},
      {"smiles": "CC1=C(C(=O)OCc2ccccc2)C(c2ccc(-c3ccccc3)cc2)NC(=O)N1CCCCCC(=O)O", "note": "(stereo not drawn)", "Potency": "inactive"},
      {"smiles": "CC1(C)[C@@H](O)CC[C@]2(C)[C@H]3CC=C4[C@@H]5C[C@](C)(C(=O)O)CC[C@]5(C)CC[C@@]4(C)[C@]3(C)CC[C@@H]12", "Potency": "inactive"}
    ]}
  ]
}
